Reference: PubChem BioAssay
Several values for one entry are separate records, joined by “and”; a condition that tells them apart may be missing. Identical values can stand only once. Activity calls are given as the source filed them.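 How the source made its calls, unless noted: active means inhibition at or above 50% relative to wild type and mutant plate controls; inactive means inhibition below 50%.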

Assays:
[1] = inhibitors of TNFa-induced NFkB p65 translocation, primary screen, imaging, HUVEC, MLSMR starter and 10KST1 sets (AID 438;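 active means inhibition above 20% together with a positive visual image hit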;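 further: compound added about 3h40 before a 20 min TNFalpha stimulation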;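 on inhibition: signal is the nuclear over cytoplasmic p65 intensity ratio per well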); conditions: HUVEC TNFa-induced p65 nuclear translocation; cell count: measured here: nuclei count (cytotoxicity indicator), at 2.08 µM; inhibition: at 2 µM, stronger effect = higher value, 0% TNFa-plus-vehicle, 100% no-TNFa wells
[2] = inhibitors of mutant huntingtin aggregation, primary screen, imaging, exon1htt(103Q)mCFP cells, high-content imaging (AID 483;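 active means visual image review flags a hit and inhibition of aggregation exceeds 20%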;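 further: compound exposure lasted 3 days before fixation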;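 on nuclei count: percent of the per-plate median nuclei count of sample wells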); conditions: exon1htt(103Q)mCFP cell line, aggregate imaging, at 2 µM; inhibition of aggregation: stronger effect = higher value; nuclei count: measured here: cell count, toxicity
[3] = inhibitors of E-selectin induction by TNFa, primary screen, imaging, HUVEC, immunofluorescence, MLSMR starter and 10KST1 sets (AID 487;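 active means visually confirmed hit in the image check and inhibition above 20%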;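 on inhibition: signal is fraction of cell area covered by stained E-selectin grains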;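 on nuclei count: 100% = median nuclei count of all wells on the same plate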); conditions: HUVEC TNFalpha-induced E-selectin immunofluorescence imaging, at 2 µM; inhibition: stronger effect = higher value; nuclei count: measured here: cell number, toxicity
[4] = DUSP6 inhibitors restoring Erk phosphorylation by chemical complementation, primary imaging in DUSP6-transfected HeLa (AID 609;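 active means compounds giving at least 50% inhibition in the cell-based MKP-3 phosphatase rescue imaging test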;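 on inhibition: phospho-Erk level distribution per well compared with pooled transfected vehicle control wells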); conditions: HeLa MKP-3 transfected, phospho-Erk imaging KS statistic, at 10 µM, cells stimulated with TPA for 15 min
[5] = molecular target: Dual specificity protein phosphatase 6 (Homo sapiens) (UniProt Q16828); test: as above; conditions: HeLa MKP-3 transfected, phospho-Erk imaging KS statistic; at 10 µM; stronger effect = higher value; cells stimulated with TPA for 15 min
[6] = molecular target: Voltage-gated potassium channel subunit beta-2 (Rattus norvegicus) (UniProt P62483); test: KvBeta enzyme negative modulators, primary screen, biochemical, NADPH fluorescence (AID 622;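 active means fluorescence slope higher than the sample average by over 3 SD, cut at about -0.22 in these data, passing the limit was not always enough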;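 further: slope of raw intensity against log time taken from 70 to 1610 s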); conditions: recombinant KvBeta, 4-cyanobenzaldehyde reduction, at 10 µM, stronger effect = higher value
[7] = molecular target: Voltage-gated potassium channel subunit beta-2 (Rattus norvegicus) (UniProt P62483); test: KvBeta positive modulators, primary screen, biochemical, NADPH fluorescence (AID 623;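 active means NADPH fluorescence slope more negative than the mean of all samples by about 3 SD, 99.7% confidence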;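 further: fluorescence intensity change per second fitted from 20 to 320 s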); conditions: Recombinant KvBeta, NADPH fluorescence decrease slope, 10 min; at 10 µM; stronger effect = lower value
[8] = molecular target: Alpha-2C adrenergic receptor (Homo sapiens) (UniProt P18825); test: modulators of alpha2C/GIRK thallium flux, primary screen, cell-based, HEK293 alpha2C/GIRK1/2 (AID 624;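 active means fluorescence slope after compound addition differing from the mean of all screened samples at 99.7% confidence, in either direction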;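 further: slope of fluorescence ratio to pre-addition baseline per second over 15 to 24 s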); conditions: thallium flux BTC fluorescence, at 10 µM, actives lie on both sides
[9] = inhibitors of larval lipid processing in zebrafish, primary screen, whole organism, PED6 fluorescence, gall bladder and intestine (AID 686;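 active means a full or partial loss of lipid-probe fluorescence in the fish gall bladder, intestine or both, judged by eye; inactive means no fluorescence loss, or compound toxic to the fish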;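 further: larvae 5 to 7 days old with five fish per well; signal comes from phospholipase A2 cleavage of quenched PED6 carried via bile; overnight exposure to compound and PED6 before scoring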); conditions: Zebrafish larvae PED6 lipid processing, fluorescence scoring; screened at 20 µM (by protocol)
[10] = inhibitors of Chlamydomonas gravitaxis, primary screen, whole organism, Chlamydomonas reinhardtii, WT vs cilia-less mutant, absorbance, 96-well (AID 463189); conditions: OD600 absorbance, 2 days, at 10 µM, stronger effect = higher value;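 further: 0% = wild type cc124 cells in DMSO and 100% = ciliumless bld1 mutant cells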
[11] = inhibitors of Sendai virus-induced IRF3 signaling, primary screen, TLR/RLR signaling modifier project, cell-based, Sendai virus stimulus, luciferase, 10K MLSCN set (AID 602276;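 active means inhibition at or above 50% at 10 µM; inactive means inhibition below 50%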;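 further: firefly luciferase from ISG56 promoter only with Renilla not read in this screen; 0% = Sendai virus plus DMSO and 100% = medium plus DMSO without virus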); conditions: HEK293 RL24 IRF3 luciferase reporter, at 10 µM, stronger effect = higher value
[12] = inhibitors of poly I:C-induced TLR3 signaling, primary screen, cell-based, poly I:C stimulus, luciferase, 10K MLSCN set (AID 602277;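 active means inhibition of the reporter signal at or above 50%; inactive means inhibition below 50%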); conditions: HEK293-TLR3 RL24 IRF3 luciferase reporter, at 10 µM, stronger effect = higher value
[13] = measured here: cell density z-score
[14] = measured here: nuclear c-Myc green intensity z-score
[15] = measured here: nuclear pErk red intensity z-score, stronger effect = higher value

Sequence of Alpha-2C adrenergic receptor (Homo sapiens) (P18825 whole entry, looked up): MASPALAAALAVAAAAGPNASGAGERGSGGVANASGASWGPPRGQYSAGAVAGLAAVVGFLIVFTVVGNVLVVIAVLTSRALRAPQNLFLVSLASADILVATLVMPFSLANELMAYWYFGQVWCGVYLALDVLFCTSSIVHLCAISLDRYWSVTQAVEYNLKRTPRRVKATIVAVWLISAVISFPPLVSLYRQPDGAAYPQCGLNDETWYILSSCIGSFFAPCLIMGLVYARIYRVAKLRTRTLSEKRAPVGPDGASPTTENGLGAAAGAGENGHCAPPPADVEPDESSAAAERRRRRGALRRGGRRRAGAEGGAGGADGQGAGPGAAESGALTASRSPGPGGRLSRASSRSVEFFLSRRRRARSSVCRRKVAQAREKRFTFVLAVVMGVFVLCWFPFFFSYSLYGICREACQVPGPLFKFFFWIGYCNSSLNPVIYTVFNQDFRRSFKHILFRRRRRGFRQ
Sequence of Voltage-gated potassium channel subunit beta-2 (Rattus norvegicus) (P62483 whole entry, looked up): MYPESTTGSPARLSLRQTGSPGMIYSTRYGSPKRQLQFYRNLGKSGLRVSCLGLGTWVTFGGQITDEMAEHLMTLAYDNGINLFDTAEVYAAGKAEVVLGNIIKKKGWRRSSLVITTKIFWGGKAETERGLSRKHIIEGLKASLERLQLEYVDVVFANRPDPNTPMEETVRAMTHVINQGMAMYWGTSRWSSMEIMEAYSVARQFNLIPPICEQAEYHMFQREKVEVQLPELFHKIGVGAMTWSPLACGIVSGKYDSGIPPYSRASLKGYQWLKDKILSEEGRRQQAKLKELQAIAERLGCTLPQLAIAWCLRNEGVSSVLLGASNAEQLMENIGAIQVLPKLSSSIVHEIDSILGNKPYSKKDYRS
Sequence of Dual specificity protein phosphatase 6 (Homo sapiens) (Q16828 whole entry, looked up): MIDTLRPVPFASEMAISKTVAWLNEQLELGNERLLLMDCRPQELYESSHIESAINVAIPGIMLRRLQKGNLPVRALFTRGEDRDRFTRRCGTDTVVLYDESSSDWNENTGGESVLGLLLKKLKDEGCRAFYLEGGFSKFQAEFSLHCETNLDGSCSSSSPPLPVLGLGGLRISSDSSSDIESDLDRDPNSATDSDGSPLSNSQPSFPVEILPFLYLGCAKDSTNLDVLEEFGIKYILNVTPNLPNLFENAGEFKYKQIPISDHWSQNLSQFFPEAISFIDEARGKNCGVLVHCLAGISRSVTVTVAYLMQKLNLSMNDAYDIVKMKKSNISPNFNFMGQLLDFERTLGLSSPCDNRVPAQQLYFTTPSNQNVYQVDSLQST

Compound | cell count [1] | inhibition [1] | inhibition of aggregation [2] | nuclei count [2] | inhibition [3] | nuclei count [3] | z-score [4, 13] | z-score [4, 14] | z-score [4, 15] | inhibition [5] | fluorescence slope [6] | NADPH fluorescence slope [7] | slope [8] | outcome [9] | inhibition [10] | inhibition [11] | inhibition [12]
CCCCC(=O)O[C@]1(C(=O)CO)CC[C@H]2[C@@H]3CCC4=CC(=O)CC[C@]4(C)[C@H]3[C@@H](O)C[C@@]21C | 559 | -9.3% (inactive) | -2.8% (inactive) | 44.6% | -73.8% (inactive) | 120% | -0.284 | -0.0177 | 0.0777 | -0.493% (inactive) | -0.554 (inactive) | -4.6e-05 (inactive) | 0.00469 (inactive) | inactive | 15.5% (inactive) | -1.27% (inactive) | 57.4% (active)
Nc1ncnc2c1ncn2[C@@H]1O[C@H](CO)[C@@H](O)[C@H]1O | 562 | -1.7% (inactive) | -15.3% (inactive) | 101% | -40.5% (inactive) | 128% | 0.315 | -0.14 | 0.779 | -12.3% (inactive) | -0.453 (inactive) | -3.6e-05 (inactive) | 0.00542 (inactive) | inactive | -7.15% (inactive) | 11.2% (inactive) | 25.6% (inactive)
CC(=O)Nc1ccc(S(=O)(=O)Nc2nc3n(n2)C(c2ccccc2)CC(=O)N3)cc1 (stereo unspecified) | 456 | -7.4% (inactive) | -5.2% (inactive) | 116% | -106% (inactive) | 137% | -0.235 | -1.01 | 1.56 | 21% (inactive) | -0.507 (inactive) | -2e-05 (inactive) | 0.00521 (inactive) | inactive | -0.258% (inactive) | 16.4% (inactive) | 16.2% (inactive)
COc1cccc(OC)c1OCCN1CCN(C(=O)c2ccco2)CC1 | 361 | -3.1% (inactive) | 10.7% (inactive) | 104% | -24.8% (inactive) | 102% | 0.154 | 0.0392 | -1.87 | 13.2% (inactive) | -0.538 (inactive) | -6.4e-05 (inactive) | 0.00433 (inactive) | inactive | -8.27% (inactive) | 11.8% (inactive) | 17.9% (inactive)
CCCCCCCCCCCCCCCC(O)C(N)CO (stereo unspecified) | 586 | 0.2% (inactive) | -17.4% (inactive) | 104% | -75.6% (inactive) | 122% | 0.584 | 2.76 | 2.96 | 25.1% (inactive) | -0.485 (inactive) | -6.4e-05 (inactive) | 0.00528 (inactive) | inactive; toxic | 61% (active) | 18.8% (inactive) | 4.1% (inactive)
Cc1nnc2n(Cc3ccccc3)c(=O)c3c4c(sc3n12)COC(C(C)C)C4 (stereo unspecified) | 511 | 9.8% (inactive) | 29.9% (inactive) | 80.8% | -54.8% (inactive) | 118% | 0.665 | -0.394 | -1.52 | -1.12% (inactive) | -0.46 (inactive) | -0.000365 (inactive) | 0.00653 (inactive) | inactive | 146% (active) | 11.6% (inactive) | 3.4% (inactive)
COc1ccc(Cn2c(CCCO)nc3ccccc32)cc1OC | 577 | -7.7% (inactive) | -17% (inactive) | 105% | -84% (inactive) | 122% | -0.981 | 1.12 | 1.14 | -5.89% (inactive) | -0.412 (inactive) | -4.3e-05 (inactive) | 0.0064 (inactive) | inactive | 2.72% (inactive) | 13.3% (inactive) | 22.4% (inactive)
N=c1nc(N2CCCCC2)cc(N)n1O | 660 | 0.9% (inactive) | -1.2% (inactive) | 114% | -58.5% (inactive) | 138% | -0.689 | -0.0187 | 0.315 | 25.7% (inactive) | -0.46 (inactive) | -6e-05 (inactive) | 0.00444 (inactive) | inactive | 1.56% (inactive) and -3.08% (inactive) | 9.96% (inactive) | 34.6% (inactive)
CC(=O)OCC(=O)[C@@]12OC3(CCCC3)O[C@@H]1C[C@H]1[C@@H]3CCC4=CC(=O)C=C[C@]4(C)[C@@]3(F)[C@@H](O)C[C@@]12C | 609 | -5.2% (inactive) | -15.8% (inactive) | 51.6% | -15.3% (inactive) | 118% | 0.724 | 0.328 | 0.81 | 5.42% (inactive) | -0.54 (inactive) | -2.6e-05 (inactive) | 0.0055 (inactive) | inactive | 22.1% (inactive) | 8.27% (inactive) | 39.3% (inactive)
Nc1ccc2cn[nH]c2c1 | 616 | 0.3% (inactive) | 9% (inactive) | 94.8% | -58.4% (inactive) | 123% | -0.59 | 0.481 | -0.693 | 5.79% (inactive) | -0.531 (inactive) | -2.3e-05 (inactive) | 0.00412 (inactive) | inactive | -10.8% (inactive) | 3.56% (inactive) | 33% (inactive)
CCOC(=O)c1c(C(F)(F)C(F)(F)C(F)(F)C(F)(F)F)n[nH]c1C | 532 | -3.7% (inactive) | 10.3% (inactive) | 97.3% | -78.6% (inactive) | 128% | -0.312 | 0.0825 | -0.449 | 11.3% (inactive) | -0.521 (inactive) | -9.8e-05 (inactive) | 0.00424 (inactive) | inactive | 17.6% (inactive) | 17.2% (inactive) | 24.6% (inactive)
CCC(C(=O)OCCN(CC)CC)c1ccccc1 (stereo unspecified) | 572 | -11.1% (inactive) | -9.9% (inactive) | 104% | -56.9% (inactive) | 130% | 1.14 | 1.04 | 0.111 | 19.2% (inactive) | -0.459 (inactive) | -3.7e-05 (inactive) | 0.00422 (inactive) | inactive | 21.8% (inactive) | 8.3% (inactive) | 34.3% (inactive)
Cc1ccc(N(CC(O)CN2CCCC2)S(=O)(=O)c2ccc(C)cc2)cc1 (stereo unspecified) | 415 | -5.4% (inactive) | 8.3% (inactive) | 97.4% | -210% (inactive) | 148% | 1.32 | -1.19 | -0.796 | 13.2% (inactive) | -0.388 (inactive) | -5e-05 (inactive) | 0.00478 (inactive) | inactive | 7.07% (inactive) | -14.3% (inactive) | -1.97% (inactive)
COc1ccc2c(c1)c(CC(=O)OCC(=O)O)c(C)n2C(=O)c1ccc(Cl)cc1 | 609 | -4% (inactive) | -25.2% (inactive) | 89.1% | -34.9% (inactive) | 111% | -0.113 | 0.548 | -0.549 | 17.3% (inactive) | -0.451 (inactive) | -3.8e-05 (inactive) | 0.00555 (inactive) | inactive | 14.4% (inactive) | 11.9% (inactive) | 36.9% (inactive)
Cc1ccc(-n2nc3cc(Cl)c(NC(=O)c4ccco4)cc3n2)cc1 | 566 | -2.6% (inactive) | -7.2% (inactive) | 112% | -52% (inactive) | 137% | -0.552 | 1.17 | -0.609 | -0.674% (inactive) | -0.459 (inactive) | -5.2e-05 (inactive) | 0.00706 (inactive) | inactive | 6.11% (inactive) | -16.5% (inactive) | -49.9% (inactive)
COCCCC/C(=N\OCCN)c1ccc(C(F)(F)F)cc1 | 514 | -7.2% (inactive) | -27.7% (inactive) | 100% | -121% (inactive) | 121% | 1.11 | -1.18 | 0.0602 | 9.37% (inactive) | -0.468 (inactive) | -6.2e-05 (inactive) | 0.00513 (inactive) | inactive | -1.98% (inactive) and -5.54% (inactive) | 5.66% (inactive) | 36.1% (inactive)
CN(C)C(=O)Oc1cccc([N+](C)(C)C)c1 | 531 and 586 | -9.9% (inactive) and -7.8% (inactive) | 17.2% (inactive) and -13.6% (inactive) | 74.9% and 106% | -9.8% (inactive) and -52% (inactive) | 104% and 142% | 0.51 and -0.93 | 1.04 and 0.599 | 0.404 and -0.0753 | 17.3% (inactive) and -0.493% (inactive) | -0.425 (inactive) and -0.463 (inactive) | -3.3e-06 (inactive) and -0.000178 (inactive) | 0.00518 (inactive) and 0.00527 (inactive) | inactive | -1.35% (inactive) and 24.7% (inactive) and 16% (inactive) | 14.9% (inactive) and 3.46% (inactive) | 31.8% (inactive) and 16.1% (inactive)
N#C/C(=C\c1ccc(O)c(O)c1)C(=O)NCCCc1ccccc1 | 629 | 3.7% (inactive) | -14.6% (inactive) | 98.2% | -94.6% (inactive) | 131% | 1.89 | 0.253 | -0.466 | 16.8% (inactive) | -0.49 (inactive) | -5.4e-05 (inactive) | 0.00485 (inactive) | inactive | 2.27% (inactive) and -1.78% (inactive) | -14.9% (inactive) | -17.2% (inactive)
